Data on 40 molecules can be found in PubChem BioAssay (NCATS).

Inconclusive results are not listed. Calls of active or inactive are those of the source. Calls follow the shape of the dose curve; as a rule, active = well fitted curve in the direction sought with a large enough effect; inconclusive = small, poorly fitted or top-dose-only effect, or another doubt; inactive = no such curve, though single readings can be large or run the other way.

Sequence of Protein phosphatase 1D (Homo sapiens) (O15297 whole entry, looked up): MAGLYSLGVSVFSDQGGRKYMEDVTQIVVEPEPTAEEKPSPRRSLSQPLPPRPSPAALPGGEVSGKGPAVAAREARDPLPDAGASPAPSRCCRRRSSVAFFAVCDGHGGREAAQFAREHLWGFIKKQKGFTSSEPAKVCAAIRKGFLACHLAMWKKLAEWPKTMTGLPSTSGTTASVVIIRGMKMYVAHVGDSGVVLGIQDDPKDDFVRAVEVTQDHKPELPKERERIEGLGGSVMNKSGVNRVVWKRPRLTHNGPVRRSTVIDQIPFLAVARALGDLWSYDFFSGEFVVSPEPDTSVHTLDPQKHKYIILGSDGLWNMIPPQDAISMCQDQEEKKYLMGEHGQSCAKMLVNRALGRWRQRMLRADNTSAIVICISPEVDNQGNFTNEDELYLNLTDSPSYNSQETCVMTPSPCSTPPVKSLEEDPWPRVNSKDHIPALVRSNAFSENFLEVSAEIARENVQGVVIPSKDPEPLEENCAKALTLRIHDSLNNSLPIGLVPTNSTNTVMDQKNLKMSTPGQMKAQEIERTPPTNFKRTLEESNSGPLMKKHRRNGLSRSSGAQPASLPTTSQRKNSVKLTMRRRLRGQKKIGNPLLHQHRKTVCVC

The experiment addresses Protein phosphatase 1D (Homo sapiens) (UniProt O15297). Description: Rhodamine-PBP qHTS Assay for Modulators of WT P53-Induced Phosphatase 1 (WIP1) (AID 1347425). To be noted: recombinant WIP1, Rhodamine-PBP phosphate fluorescence, real-time; series mostly up to 57.5 µM. From the text: Assay Provider (PI): Nathan Coussens Ph.D.
National Center for Advancing Translational Sciences (NCATS), Rockville, MD
National Institute of Health (NIH), Bethesda, Maryland
WT P53-Induced Phosphatase 1 (WIP1) is a member of the magnesium-dependent serine/threonine protein phosphatase (PPM) family and is induced by P53 in response to DNA damage. In several human cancers, the WIP1 protein is overexpressed, which is generally associated with a worse prognosis. Although WIP1 is an attractive therapeutic target, no potent, selective, and bioactive small-molecule modulator with favorable pharmacokinetics has been reported. Phosphatase enzymes are among the most challenging targets for small molecules because of the difficulty of achieving both modulator selectivity and bioavailability. Another major obstacle has been the availability of robust and physiologically relevant phosphatase assays that are suitable for high-throughput screening.
Here, we describe two orthogonal biochemical WIP1 activity assays that utilize phosphopeptides from native WIP1 substrates. We optimized a RapidFire MS assay to quantify the enzymatically dephosphorylated peptide reaction product in a 384-well format. Additionally, a redshifted Rhodamine-PBP fluorescence assay was optimized in a 1,536-well format to enable real-time WIP1 activity measurements through the detection of the orthogonal reaction product, Pi. We validated these two optimized assays by quantitative high-throughput screening against the National Center for Advancing Translational Sciences (NCATS) Pharmaceutical Collection and used secondary assays to confirm and evaluate inhibitors identified in the primary screen.
SEQUENCE No. (e.g., 1, 2, 3, etc.); […] (e.g., Cells, Incubation, Reagent, etc.); VALUE; DESCRIPTION
1; Reagent; 3 uL; WIP1 (6.7 nM), Rh-PBP (13.3 uM), columns 1-48
3; Library Compounds; 23 nL; NCATS Pharmaceutical Collection, column 5-48
4; Control Compounds; DMSO in column 2, GSK2830371 (57.5 uM, final) in 3-fold serial dilutions in column 3, GSK2830371 (1.15 uM, final) in column 4
5; Time; 1 hr; incubation
6; Detection; fluorescence (f0); ViewLux, excitation filter = 525 nm, emission filter = 598 nm
7; Reagent; 1 uL; VEPP-pS-QETFS (40 uM), columns 2-48
8; Detection; fluorescence (f1); ViewLux, excitation filter = 525 nm, emission filter = 598 nm
NOTES (numbers refer to sequence above)
1 & 2; Black medium binding Greiner 1536-well plates (# 789176-F); assay buffer: 50 mM Tris-HCl pH 7.5, 30 mM MgCl2, 1mM TCEP, 0.1 mM EGTA, 75 ug/mL BSA; dispensed with a BioRaptr liquid handler (Beckman Coulter).
3 & 4; Kalypsys pintool (equipped with 1536 pinhead, Wako USA) transfer. Tip wash sequence: DMSO, methanol, 3 sec vacuum dry.
5; Room temperature incubation.
7; VEPPL-pS-QETFS in assay buffer dispensed with a BioRaptr; final reaction conditions: 5 nM WIP1, 10 uM VEPPL-pS-QETFS, 10 uM Rh-PBP, 50 mM Tris-HCl pH 7.5, 30 mM MgCl2, 1 mM TCEP, 0.1 mM EGTA, 75 ug/mL BSA.
8; Measurement taken at 1 min intervals for 11 min. Delta readout = f1 - f0.
(In qHTS, concentration-response curves come from the screen itself.)
For `CCN(CC)CCOc1ccccc1C(=O)CCc1ccccc1`, the result was inactive.

Consider `CCC(C(=O)OCCOCCN(CC)CC)c1ccccc1` (stereo not given), for which the result was inactive. For `CC1=C(C(=O)O)N2C(=O)[C@@H](NC(=O)[C@H](N)c3ccccc3)[C@H]2SC1` the value was “inactive”; for `O=C(c1ccc(F)cc1)C1CCN(CCn2c(=S)[nH]c3ccccc3c2=O)CC1`, “inactive”; for `COc1cc(C(=O)NCc2ccc(OCCN(C)C)cc2)cc(OC)c1OC`, “inactive”. Under `O=C(O)CCNC(=O)c1ccccc1` stands “inactive”; under `Cc1cccc(C)c1NC(=O)CN1CCCCCC1`, “inactive”. Under `COc1cc(C)nc(-n2nc(C)cc2OC)n1` stands “inactive”; under `C[N+]1(C)CCC(=C(c2ccccc2)c2ccccc2)CC1`, “inactive”. For the molecule `NC(=O)c1ccccc1O`, the outcome was inactive. For `COc1ccc(CN(CCN(C)C)c2ncccn2)cc1` the value was “inactive”. Under `O=C(NC1CCN(CCc2c[nH]c3ccccc23)CC1)c1ccccc1` stands “inactive”.

For `COc1ccc(C(=O)c2ccccc2)c(O)c1`, the result was inactive.

Turning to `O=C(NCCc1c[nH]c2ccccc12)c1cccnc1`, the outcome was inactive. Under `Cc1cc(CC(=O)O)c(C)n1-c1ccc(Cl)cc1` stands “inactive”; under `Cc1ccc2c(Br)cc(Br)c(O)c2n1`, “inactive”; under `Cc1cccc(C)c1NC(=O)CN1CCCC1`, “inactive”. Under `C#C[C@]1(O)CC[C@H]2[C@@H]3[C@H](C)CC4=C(CCC(=O)C4)[C@H]3CC[C@@]21C` stands “inactive”; under `COc1cc(N)c(Cl)cc1C(=O)NC1CCN(Cc2ccccc2)CC1`, “inactive”; under `Cn1c(=O)c2[nH]c(Br)nc2n(C)c1=O`, “inactive”. Under `CCCCCCCCCCCCSCCOCCO` stands “inactive”; under `O=C(Nc1ccccc1)OCC(CN1CCCCC1)OC(=O)Nc1ccccc1` (stereo not given), “inactive”; under `N#C/C(=C1\SCC(c2ccccc2Cl)S1)n1ccnc1` (stereo not given), “inactive”. On to `CCNC(=O)NCc1cccc(Cl)c1`, for which the outcome was inactive. For the molecule `COC(=O)C(c1ccccc1Cl)N1CCc2sccc2C1` (stereo not given), the result was inactive. Under `O[C@@H](c1cc(C(F)(F)F)nc2c(C(F)(F)F)cccc12)[C@H]1CCCCN1` stands “inactive”; under `CCN(CC)CCNc1ccc(CO)c2sc3ccccc3c(=O)c12`, “inactive”. Under `O=C1c2cccc3c2[C@H](CCC3)CN1[C@@H]1CN2CCC1CC2` stands “inactive”. For `C[C@H]1O[C@@H](O[C@H]2CC[C@@]3(C)[C@H](CC[C@@H]4[C@@H]3C[C@@H](O)[C@]3(C)[C@@H](C5=CC(=O)OC5)CC[C@]43O)C2)C[C@H](O)[C@@H]1O[C@H]1C[C@H](O)[C@H](O[C@H]2C[C@H](O)[C@H](O[C@@H]3O[C@H](CO)[C@@H](O)[C@H](O)[C@H]3O)[C@@H](C)O2)[C@@H](C)O1` the value was “inactive”; for `Cc1cccc(C)c1NC(=O)c1ccccc1C(=O)O`, “inactive”; for `Nc1ccc(S(=O)(=O)Nc2cnc3ccccc3n2)cc1`, “inactive”. For `C/C=C/c1ccc(O)c(OC)c1`, the outcome was inactive. Under `CCC1Nc2cc(Cl)c(S(N)(=O)=O)cc2S(=O)(=O)N1` (stereo not given) stands “inactive”. Under `C[C@@H](O)[C@H]1C(=O)N2C(C(=O)O)=C(S[C@@H]3CN[C@H](CNS(N)(=O)=O)C3)[C@H](C)[C@H]12` stands “inactive”. Under `CCc1nn(CCCN2CCN(c3cccc(Cl)c3)CC2)c(=O)n1CCOc1ccccc1` stands “inactive”; under `COc1cc(NS(=O)(=O)c2ccc(N)cc2)ncn1`, “inactive”; under `CCCN(CCC)S(=O)(=O)c1ccc(C(=O)O)cc1`, “inactive”. On to `O=S(=O)(O)c1ccc(O)cc1`, for which the result was inactive. As for `O=C(CCN1CCN2CCCC2C1)N1c2ccccc2Sc2ccc(Cl)cc21` (stereo not given), the result was inactive. With `CCCCCCCCCCCCOCCOCCOCCOCCOCCOCCOCCOCCOCCO`, the outcome was inactive.
